In all, about 47,000 compounds went through this assay and about 2,000 (4.3%) were called active. The sample as a whole holds a higher share of actives than the screen did. Unmarked numbers belong to inactive results. Rule as the data show it: active = inhibition above about 30%; inactive = the rest.

The target in this assay is Ubiquitin carboxyl-terminal hydrolase 8 (Homo sapiens) (UniProt P40818). The experiment in a line: inhibitors of human USP8 deubiquitinase (AID 1645853). The conditions noted are these: purified USP8, Ub-rhodamine cleavage fluorescence, 30 min; at 20 µM; hits give high values.
Sequence of Ubiquitin carboxyl-terminal hydrolase 8 (Homo sapiens) (P40818 whole entry, looked up): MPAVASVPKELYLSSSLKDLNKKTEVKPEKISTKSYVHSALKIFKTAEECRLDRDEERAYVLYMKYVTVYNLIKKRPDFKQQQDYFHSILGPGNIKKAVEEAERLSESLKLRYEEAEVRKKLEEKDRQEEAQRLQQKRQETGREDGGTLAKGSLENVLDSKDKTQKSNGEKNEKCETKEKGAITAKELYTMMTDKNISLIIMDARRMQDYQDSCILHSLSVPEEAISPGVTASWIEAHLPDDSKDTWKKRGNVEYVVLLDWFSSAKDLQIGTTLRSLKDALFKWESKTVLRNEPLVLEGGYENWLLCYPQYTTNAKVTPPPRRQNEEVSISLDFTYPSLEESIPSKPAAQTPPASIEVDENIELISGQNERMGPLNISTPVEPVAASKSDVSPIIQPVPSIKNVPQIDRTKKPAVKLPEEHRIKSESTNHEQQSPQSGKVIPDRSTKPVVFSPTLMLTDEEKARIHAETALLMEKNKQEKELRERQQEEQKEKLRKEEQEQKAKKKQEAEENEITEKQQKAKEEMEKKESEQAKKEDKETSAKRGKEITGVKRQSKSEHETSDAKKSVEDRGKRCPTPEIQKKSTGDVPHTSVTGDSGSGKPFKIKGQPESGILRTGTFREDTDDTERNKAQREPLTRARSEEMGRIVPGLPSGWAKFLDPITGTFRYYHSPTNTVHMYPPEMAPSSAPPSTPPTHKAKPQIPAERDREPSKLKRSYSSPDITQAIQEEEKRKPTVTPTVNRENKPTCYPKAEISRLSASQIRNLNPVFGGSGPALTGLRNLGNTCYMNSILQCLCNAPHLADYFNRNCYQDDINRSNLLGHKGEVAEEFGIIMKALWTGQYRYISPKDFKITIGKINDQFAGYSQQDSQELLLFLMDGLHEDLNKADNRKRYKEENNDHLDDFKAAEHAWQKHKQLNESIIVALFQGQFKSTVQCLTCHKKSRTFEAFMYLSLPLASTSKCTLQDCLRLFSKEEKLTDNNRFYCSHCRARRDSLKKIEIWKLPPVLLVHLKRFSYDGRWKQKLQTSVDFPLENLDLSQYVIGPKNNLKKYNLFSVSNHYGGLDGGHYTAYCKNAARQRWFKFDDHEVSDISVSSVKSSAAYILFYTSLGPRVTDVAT
Turning to `Cc1nc2cc(-c3noc(-c4sc(C)nc4C)n3)ccc2o1`, the inhibition – broadly, the change of the read-out against control, counted positive when it falls – is 7.81%.

With `CCCCN(C)c1ccc2nnc(CCc3nc(-c4cc(OC)cc(OC)c4)no3)n2n1`, the inhibition is 84.8% (active).

Consider `Cc1cc(C)cc(NC(=O)Cn2cnc(-c3nc(C)cs3)c2)c1`, for which the inhibition was -4.24%.

For the molecule `C[C@H](NC(=O)Cc1ccc(Cl)cc1)C(=O)N1CCC2(CC1)NCCc1[nH]cnc12`, the inhibition is 21.2%.

Regarding `C#CCOc1ccc2ccccc2c1CN1CCc2ccccc2C1`, the inhibition is 41.1% (active).

As for `Clc1ccccc1C1SCC2=Nc3ccccc3CN21` (centres undefined), the inhibition was -101%.

Consider `Cc1ccc(-n2cc(-c3noc(C(=O)Nc4ccc(F)cc4C)n3)nn2)cc1`, for which the inhibition is 99% (active).

With `CN1C[C@H]2C[C@H](C(=O)Nc3ccc4c(c3)OCO4)[C@@H](C1)O2`, the inhibition was 6.94%.

For `O=S(=O)(c1ccccc1)N1CCCCCC1C1CCN(Cc2nc(C3CC3)no2)CC1` (centres undefined), the inhibition is -3.93%.

For `CCN1C(=O)c2ccccc2C(=O)[C@@]2(C)CN(C(=O)c3ccccc3)C[C@@H]12`, the inhibition was 15.6%.

For `CN1CCN(c2ncc(NC(=O)c3ccccn3)cn2)CC1`, the inhibition is -1.52%.

As for `COc1ccc(C2CC(=O)c3cnc(NCc4ccco4)nc3C2)c(OC)c1` (centres undefined), the inhibition is -0.335%.

With `Nc1cc(C2CCN(C(=O)Cc3ccc(F)cc3)CC2)no1`, the inhibition was 1.13%.

For the molecule `CCOC(=O)c1cc2c(ccn2C)n1CC(=O)N1CCC(C)CC1`, the inhibition is -57.3%.

With `COc1ccccc1NS(=O)(=O)c1ccc2oc(Nc3ccc(Cl)c(C(F)(F)F)c3)nc2c1`, the inhibition was -24.6%.

In the case of `COc1cc(N2CC[C@@H]3[C@@H](CO[C@H]3CNc3ncccn3)C2)ncn1`, the inhibition was -92.4%.

`O=S1(=O)c2ccccc2C(Oc2ccccc2)CN1CCO` (centres undefined): the inhibition is -13.4%.

`CCc1ccc(NC(=O)CSc2nc(-c3ccccc3F)nc3cc(=O)[nH]n23)cc1`: the inhibition was -16%.

Consider `CC(C)c1nnc(NC(=O)C2CC(=O)N(CCc3ccc(F)cc3)C2)s1` (centres undefined), for which the inhibition was -27.4%.

With `COCCN1Cc2c(C(=O)N3CCCCC3)ncn2-c2ccccc2S1(=O)=O`, the inhibition was -27.7%.

On to `Cc1nn(-c2ccccc2)c2c1C(C(=O)c1ccc(Cl)s1)CC(=O)N2` (centres undefined), for which the inhibition is 10.5%.

`CC1CCN(S(=O)(=O)CC(F)(F)F)Cc2nc3ccccc3n21` (centres undefined): the inhibition is -0.0013%.

As for `COc1cccc(C(=O)OCc2csc(-c3ccccc3)n2)c1OC`, the inhibition was 4.14%.

Take `O=S(=O)(Nc1cccc(O)c1)c1ccc2oc3ccc(S(=O)(=O)Nc4cccc(O)c4)cc3c2c1`: the inhibition is 9.24%.

As for `O=C(Cc1csc(NC(=O)c2ccc(=O)[nH]c2)n1)NCc1ccco1`, the inhibition is -11.3%.

For `CS(=O)(=O)N(Cc1ccccc1F)c1ccc(Oc2ccc(N(Cc3ccccc3F)S(C)(=O)=O)cc2)cc1`, the inhibition is 0.186%.

`Cc1ccc(S(=O)(=O)N(CC(=O)NC(C)c2ccccc2)Cc2ccccc2F)cc1` (centres undefined): the inhibition is 5.32%.

As to `N#Cc1cccc(S(=O)(=O)N2CCC3(CC2)OC(=O)Nc2ccccc23)c1`, the inhibition was 10.6%.

As to `CC(C)N(C(=O)CSc1nc2ccc([N+](=O)[O-])cc2s1)C(C)C`, the inhibition is 49.5% (active).

As for `O=C(NCC1CC1)[C@H]1C[C@@H]2CN(CC3CC3)C[C@H]1O2`, the inhibition is -27.5%.

Consider `O=C(O)CC1(CC(=O)Nc2ccc(Oc3ccccc3)cc2)CCCC1`, for which the inhibition is 33% (active).

Regarding `Cc1noc(C)c1S(=O)(=O)NCc1ccc2c(c1)CCN2C(=O)C(C)C`, the inhibition was 21.9%.

On to `Cc1ccc(NC(=O)CCn2cnc3c2c(=O)n(C)c(=O)n3C)cc1`, for which the inhibition was -3.63%.

On to `Cc1cc(OCC(=O)Oc2ccc(-n3cnnn3)cc2)cc(C)c1Cl`, for which the inhibition is 44.3% (active).

As to `COCCn1cnc2c1c(=O)n(CC(=O)Nc1c(C)cc(C)cc1C)c(=O)n2Cc1ccccc1`, the inhibition was 32.6% (active).

On to `Cn1cccc1/C(C#N)=C\c1ccc2c(c1)OCO2`, for which the inhibition was 76.2% (active).

Regarding `Cc1cc(C)nc(-n2nc(C)c(C#N)c2NC(=O)c2cccc(Cl)c2)n1`, the inhibition was 2.08%.

As to `CCN(C)C(=O)c1cc(-c2ccn(-c3ccccc3)n2)n2ccccc12`, the inhibition was -39.1%.

As for `CCc1ccc(S(=O)(=O)N2CCN=C2N2CCCCC2)cc1`, the inhibition was -0.222%.

`COc1ccc(-c2c(C)noc2C)cc1S(=O)(=O)NC1CCCC1`: the inhibition was -9.12%.

Take `CC(=O)N[C@@]12CN(C)CC[C@@H]1[C@@H](c1ccccc1)N(CC(=O)Nc1cc(F)ccc1C)C2`: the inhibition is -5.94%.

As for `O=C(NC1CC2(CCOCC2)Oc2ccccc21)c1[nH]ncc1Cl` (centres undefined), the inhibition was 3.95%.

In the case of `CCOC(=O)C1=C(CN2CCN(c3ccccc3OC)CC2)NC(=O)NC1c1cccc(OC)c1OC` (centres undefined), the inhibition is -6.79%.

`O=c1c2ccccc2n(Cc2ccccc2Cl)c(=O)n1Cc1ccco1`: the inhibition is -2.33%.

With `Cc1c(C)n(-c2cccnc2)c2ncn3nc(-c4ccccn4)nc3c12`, the inhibition is -3.69%.

In the case of `CCOc1ccccc1NC(=O)Cc1cccs1`, the inhibition is 31.3% (active).

In the case of `O=C(CSc1ccc2nnc(-c3ccccc3)n2n1)N1CCCc2ccccc21`, the inhibition is 29.4%.

Turning to `Cc1cc(C)cc(NC(=O)c2cnc3sc4c(n3c2=O)CCCC4)c1`, the inhibition is 3.8%.

For `C#CCOc1ccc(CN2CCc3nc(-c4cccnc4)[nH]c(=O)c3C2)cc1OC`, the inhibition was 13.3%.

With `CCOc1ccc2c(c1)c(=O)c(C(=O)c1ccccc1)cn2CC(=O)Nc1ccc(OC)cc1`, the inhibition was 93.8% (active).

`O=C(NCc1ccccc1)c1nc[nH]c1C(=O)NCc1cccc(C(F)(F)F)c1`: the inhibition was -114%.

As for `CC(=O)c1ccc(NC(=O)c2cccc(-c3nc(-c4ccccc4)no3)c2)cc1`, the inhibition was 8.62%.

With `Cc1ccc(CCNCc2c(C(=O)O)n(C)c3ccccc23)cc1`, the inhibition is -1.77%.

In the case of `FC(F)(F)c1ccc(-c2cnc([C@@H]3COCCN3C3CCOCC3)[nH]2)cc1`, the inhibition is 2.96%.

With `Cc1ccc(NCc2cc3c(C)nn(-c4ccccc4)c3[nH]c2=O)cc1C`, the inhibition was 76.5% (active).

For `CC(C)(C)C(=O)Cn1c(=O)n(Cc2ccco2)c(=O)c2ccccc21`, the inhibition is -0.0891%.

As to `CCCN1CCC(N2C[C@@H]3CN(S(=O)(=O)c4ccccc4)C[C@@H]3C2)CC1`, the inhibition was -38.2%.

Consider `Cc1ccc(NC(=O)NCc2nnnn2-c2ccccc2)cc1C`, for which the inhibition was 0.496%.

Turning to `Cc1ccc2c(c1)CN(S(C)(=O)=O)CC1(CCN(CC(=O)N3CCCCC3)CC1)O2`, the inhibition was 0.0399%.

`O=C(CSc1ncn[nH]1)NCc1ccc2c(c1)OCO2`: the inhibition is 19.2%.

`Cc1nn(-c2ccc(F)cc2)c(C)c1S(=O)(=O)NCc1ccc2c(c1)OCO2`: the inhibition is -20.2%.

With `Cc1ccccc1-c1nc(-c2cccc(OCC(=O)N3CCOCC3)c2)no1`, the inhibition is 7.89%.

As to `Cc1cc(C)cc(C(=O)N2CCN(c3nnc4ccccn34)CC2)c1`, the inhibition is -9.4%.

For `CC(C)NS(=O)(=O)c1ccc(NC(=O)c2cccnc2)cc1`, the inhibition was 4.16%.

For the molecule `CC1(C)CC(=O)c2ccc(OCC(=O)Nc3ccccc3)cc2O1`, the inhibition is 5.38%.

Turning to `Cc1nc(-c2ccccc2)sc1-c1nc(-c2ccccc2)ncc1S(=O)(=O)c1ccccc1`, the inhibition was 63.3% (active).

For `Cc1ccc(NC(=O)Cc2sc(Nc3ccc(C)cc3)nc2O)cc1`, the inhibition is 35.4% (active).

In the case of `Cc1cccc(NC(=O)c2csc(-c3cn(C)c4ncccc34)n2)c1`, the inhibition was 6.69%.

Turning to `CCN1C(=O)c2ccccc2Sc2ccc(C(=O)NCc3ccc(OC)cc3OC)cc21`, the inhibition is 4.79%.

Turning to `CCN1CCn2c(-c3cnn(C)c3)cnc2C12CCN(S(=O)(=O)CC(C)C)CC2`, the inhibition is -29.1%.

For the molecule `O=C(Cc1c(Cl)cccc1Cl)NCc1cccc(C(F)(F)F)c1`, the inhibition was 49.9% (active).

In the case of `COc1ccccc1CNC(=O)c1ccccc1N1C(=O)[C@@H]2Cc3c([nH]c4ccccc34)C(C)N2C1=O` (some centres undefined), the inhibition was -25.4%.

As to `O=C(NCCc1cccnc1)c1ccn(-c2ccc3ccccn23)n1`, the inhibition was -25.8%.

In the case of `Cc1nn(C)c(C)c1CNC(=O)c1cc2cn(C3CCCC3)cc2s1`, the inhibition is -141%.

For `O=C(Nc1ccc(Cl)cc1F)c1cc(-c2ccccn2)n[nH]1`, the inhibition was 19.3%.

In the case of `Cc1ccc(Nc2nc(O)c(CC(=O)Nc3ccc(C(C)C)cc3)s2)cc1C`, the inhibition was -0.936%.

As to `O=c1c2c(ncn2C2CCCC2)n(Cc2ccccc2)c(=O)n1Cc1ccccc1`, the inhibition is 1.24%.

For the molecule `O=C(COc1cccc2ccc(N3CCC(Cc4ccccc4)CC3)nc12)Nc1cccc(F)c1`, the inhibition is 84.1% (active).

In the case of `O=C(C1Cc2ccccc2CN1S(=O)(=O)c1ccc2c(c1)OCCO2)N1CCCC1` (centres undefined), the inhibition is 1.43%.

On to `CC(C)Cc1nc2sc3c(NCc4ccco4)ncnc3c2c2c1CCC2`, for which the inhibition was 16.6%.

For the molecule `O=S(=O)(c1ccccc1)n1nc(-c2cccnc2)nc1NCc1ccc(Cl)cc1`, the inhibition was 3.57%.

As for `Cc1cccc(C(=O)Nc2ccc(-n3c(C)nc4ncccc4c3=O)cc2C)c1`, the inhibition is 5.93%.

Consider `O=C(Cc1ccccc1)Nc1ccc(-c2nc3cnccc3o2)c(O)c1`, for which the inhibition is 74.3% (active).

For `O=C(COC(=O)CCc1nc2ccccc2c(=O)[nH]1)Nc1ccc(N2CCOCC2)cc1`, the inhibition was 2.83%.

For the molecule `COc1cccc(CNC(=O)c2cc3c(=O)n(C)ccc3n2C)c1`, the inhibition is -1.58%.

As to `COc1cccc(CNC(=O)c2ccc3c(=O)nc4c(-c5ccccc5)n[nH]n4c3c2)c1`, the inhibition is 71.8% (active).

Regarding `CCS(=O)(=O)Nc1cc(S(=O)(=O)Nc2cc(Cl)ccc2Cl)ccc1N1CCOCC1`, the inhibition is 2.1%.

For `COc1cccc(-c2cc(C(=O)N3CCN(c4ccc(N5CCOCC5)nn4)CC3)[nH]n2)c1`, the inhibition is -8.45%.

Turning to `COc1cccc(C2C3=C(CC(C)(C)CC3=O)Nc3ccccc3N2C(=O)Cc2ccccc2)c1` (centres undefined), the inhibition is 2.23%.
